Test results published in PubChem BioAssay AID1159580 (chemical genetic matrix, 2015).
“And” between values parts separate entries of the source, which are not always exact repeats. Equal values may be shown once. The whole screen tested about 5,500 compounds, of which about 2,000 (36%) were called active. Roughly 18% stayed inconclusive and do not appear here. Rule as the data show it: active = normalized growth mostly below about 0.91 (no sharp cut-off); inconclusive = no clear call, values can overlap the other calls; inactive = mostly above about 0.92. This is one part of the list.

Test: chemical genetic growth profiling, strain panel (AID 1159580);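 also: tested at 20 µM; growth read once vehicle control cultures reached saturation at 30 °C; 1 = growth at the plate median or of vehicle wells; lower values mean less growth of the strain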
Conditions: S. cerevisiae deletion strains, growth OD

Measured: normalized growth

COC(=O)/C(=C1\OC(=O)C(c2ccccc2)=C1O)c1ccccc1
inactive: locus YAL013W, strain DEP1, hits give low values 1.01 | locus YAL021C, strain ccr4, hits give low values 0.979 | locus YAL026C, strain drs2, hits give low values 0.979 | locus YAL030W, strain snc1, hits give low values 0.981 | locus YBL061C, strain skt5, hits give low values 0.977 | locus YBR009C, strain hhf1, hits give low values 1 | locus YBR021W, strain FUR4, hits give low values 0.963 | locus YBR023C, strain chs3, hits give low values 0.976 | locus YBR171W, strain sec66, hits give low values 0.987 | locus YBR229C, strain ROT2, hits give low values 0.993 | locus YBR231C, strain swc5, hits give low values 0.985 | locus YBR279W, strain paf1, hits give low values 0.984 | locus YCL011C, strain gbp2, hits give low values 0.979 | locus YCL016C, strain dcc1, hits give low values 0.981 | locus YCL029C, strain bik1, hits give low values 0.987 | locus YCL061C, strain MRC1, hits give low values 0.966 | locus YCL069W, strain vba3, hits give low values 0.968 | locus YCR088W, strain abp1, hits give low values 0.962 | locus YDL005C, strain med2, hits give low values 0.974 | locus YDL035C, strain GPR1, hits give low values 1 | locus YDL040C, strain nat1, hits give low values 0.969 | locus YDL074C, strain BRE1, hits give low values 1.03 | locus YDL101C, strain DUN1, hits give low values 1.01 | locus YDL134C, strain PPH21, hits give low values 0.998 | locus YDL185W, strain tfp1, hits give low values 0.987 | locus YDL192W, strain arf1, hits give low values 1 | locus YDR001C, strain nth1, hits give low values 0.958 | locus YDR069C, strain doa4, hits give low values 1.01 | locus YDR101C, strain arx1, hits give low values 1 | locus YDR137W, strain rgp1, hits give low values 0.967 | locus YDR150W, strain NUM1, hits give low values 0.987 | locus YDR159W, strain sac3, hits give low values 0.974 | locus YDR162C, strain NBP2, hits give low values 1.02 | locus YDR195W, strain ref2 0.943 | locus YDR297W, strain sur2, hits give low values 0.977 | locus YDR318W, strain mcm21, hits give low values 0.986 | locus YDR334W, strain swr1, hits give low values 0.971 | locus YDR335W, strain msn5, hits give low values 0.982 | locus YDR388W, hits give low values 0.993 | locus YDR392W, strain spt3, hits give low values 0.972 | locus YDR502C, strain sam2, hits give low values 1.01 | locus YEL003W, strain gim4, hits give low values 0.985 | locus YEL037C, strain rad23, hits give low values 0.973 | locus YEL061C, strain CIN8 (second series), hits give low values 0.964 | locus YEL061C, strain CIN8, hits give low values 0.984 | locus YER015W, strain faa2, hits give low values 0.967 | locus YER016W, strain bim1, hits give low values 0.984 | locus YER110C, hits give low values 0.997 | locus YER111C, strain swi4, hits give low values 0.976 | locus YER155C, strain BEM2 (second series), hits give low values 1 | locus YER155C, strain BEM2, hits give low values 0.994 | locus YER167W, strain BCK2, hits give low values 0.999 | locus YFR010W, strain ubp6, hits give low values 0.991 | locus YGL078C, strain dbp3, hits give low values 0.993 | locus YGL086W, strain mad1, hits give low values 1.01 | locus YGL167C, strain pmr1, hits give low values 0.951 | locus YGL173C, strain kem1, hits give low values 0.993 | locus YGL227W, strain vid30, hits give low values 0.977 | locus YGL240W, strain doc1, hits give low values 1.02 | locus YGL248W, strain PDE1, hits give low values 1 | locus YGL253W, strain hxk2, hits give low values 0.968 | locus YGR078C, strain PAC10, hits give low values 1.03 | locus YGR135W, strain pre9, hits give low values 0.995 | locus YGR229C, strain SMI1, hits give low values 0.98 | locus YGR252W, strain gcn5, hits give low values 0.984 | locus YHR013C, strain ard1, hits give low values 0.963 | locus YHR027C, strain rpn1, hits give low values 0.976 | locus YHR030C, strain SLT2, hits give low values 0.99 and 0.914 | locus YHR079C, strain IRE1 (second series), hits give low values 0.991 | locus YHR079C, strain IRE1, hits give low values 0.912 | locus YHR094C, strain hxt1, hits give low values 0.989 | locus YHR129C, strain ARP1, hits give low values 0.989 | locus YHR142W, strain chs7, hits give low values 0.93 | locus YHR200W, strain rpn10, hits give low values 0.988 | locus YIL066C, strain RNR3, hits give low values 1.01 | locus YIL073C, strain SPO22, hits give low values 1.05 | locus YIL125W, strain kgd1, hits give low values 0.974 | locus YIR030C, strain dcg1, hits give low values 0.998 | locus YJL092W, strain hpr5, hits give low values 0.959 | locus YJL095W, strain BCK1 (second series), hits give low values 0.973 | locus YJL095W, strain BCK1, hits give low values 1.05 and 0.936 | locus YJL115W, strain asf1, hits give low values 0.974 | locus YJL129C, strain trk1, hits give low values 0.917 | locus YJL134W, strain LCB3, hits give low values 0.991 | locus YJL154C, strain vps35, hits give low values 0.957 | locus YJL164C, strain tpk1, hits give low values 0.986 | locus YJL166W, strain qcr8, hits give low values 0.993 | locus YJL168C, strain set2, hits give low values 0.996 | locus YJL187C, strain SWE1 (second series), hits give low values 1.04
